Source: PubChem BioAssay
Sfp inh: blocks B. subtilis Sfp PPTase activity; Q9F4F7; Biochemical Sfp PPTase activity, qHTS; Potency, µM, without a hit: largest response in the series, negative = inhibition, most hits filed as inhibitors; actives 3.5% (n = 310,000); AID 1490;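 also: the enzyme is Sfp with the accession as filed and its product quenches rhodamine fluorescence; potency is read from the fitted curve at half-maximal effect; 0% = enzyme reaction without inhibitor and -100% = no enzyme wells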
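Fluorescence-quenching assay with 15 nM Sfp, 5 uM rhodamine-CoA and 12.5 uM BHQ-2-labelled ybbR peptide in pH 7.6 Hepes/MgCl2 buffer. Enzyme was pre-incubated with compound for 15 min at room temperature. Rate was taken from the 30-min fluorescence change (525/598 nm).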
Tau fluor cs: counter-screen for tau fibril formation inhibitors. tau K18 P301L Alexa594 fluorescence, heparin fibrillization. Potency, µM (titrated, usually from 57.7 µM), for the others: at the top dose activity change, negative = decrease. actives 0.93% (n = 280,000); also: potency is read from the fitted curve at half-maximal effect; nearly all actives have a fitted effect of over 55% in size
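Human K18 P301L tau (15 uM unlabeled plus 0.24 uM Alexa 594-labeled, final) in 100 mM sodium acetate pH 7 was mixed with compound and 20 uM heparin and incubated 6 hr at 37 C.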
Tau fibril FP: tau fibrillization inhibition (FP); P10636; K18 P301L tau heparin fibrillization, Alexa594 FP, 6 h; Potency, µM (top dose mostly 57.7 µM), for the others: top-dose activity, negative = inhibition, usual class: inhibitors; actives 0.39% (n = 280,000); also: potency is read from the fitted curve at half-maximal effect; nearly all actives have a fitted effect of over 55% in size
Target sequence (P10636 561-689 P618L limits assumed): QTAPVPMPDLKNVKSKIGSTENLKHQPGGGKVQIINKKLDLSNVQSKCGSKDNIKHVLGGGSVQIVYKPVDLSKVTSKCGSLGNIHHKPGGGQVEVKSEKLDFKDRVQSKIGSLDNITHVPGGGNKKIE
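Steps: dispense K18 P301L tau (15 uM plus 0.24 uM Alexa 594 tracer, final) in pH 7 sodium acetate; add compound; add heparin (20 uM final); incubate 6 hr, 37 C; add ThT (30 uM final); after 1 hr ambient, read FP.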
Coupling enz: coupling enzyme interference in Giardia aldolase counter-screen; actives 0.67% (n = 290,000); coupling enzyme system counterscreen, AmpLite Red fluorescence; activity change, negative = inhibition, % at 58.2 µM, hits read low; in the data active = activity change below about -30%
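Counterscreen lacking aldolase: glyceraldehyde-3-phosphate coupling-enzyme reagent preincubated 10 min at RT with compound (at 57.5 uM final), then substrate/coupling system with AmpLite Red added; fluorescence read at 525/598 nm after 20 min RT.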
Tau ThT inhib: inhibitors of human tau fibril formation, thioflavin T binding; P10636; recombinant tau K18 P301L, heparin-induced fibrillization, ThT fluorescence; Potency, µM (highest dose often 57.4 µM), inactives show top-dose activity, negative = inhibition, usual class: inhibitors; actives 2.1% (n = 270,000); also: potency is read from the fitted curve at half-maximal effect; nearly all actives have a fitted effect of over 55% in size
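ThT emission at 510 nm, taken 1 hr after adding 30 uM dye, quantifies aggregates formed when 20 uM heparin acts on human tau K18 P301L for 6 hr at 37 C.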
Starred values were filed as active, the others as inactive; u = inconclusive; x = not tested or not shown; [ ] = another dose, or the depositor's remark. Compounds with a hit are over-represented: about 5.2% of the library has one in this group of screens. Unless noted, calls follow the shape of the dose curve; as a rule, active = well fitted curve in the direction sought with a large enough effect; inconclusive = small, poorly fitted or top-dose-only effect, or another doubt; inactive = no such curve, though single readings can be large; an effect the other way counts as inactive or inconclusive. Unless noted, % is scaled to controls: 0 for no effect and ±100 for the full control effect.

SMILES | Sfp inh | Tau fluor cs | Tau fibril FP | Coupling enz | Tau ThT inhib
CC(C)(C)C1=CC(O)(c2ccccc2)C=C(C(C)(C)C)C1=O | 22% | x | x | -6 | x
CCOc1cc(/C=C2/SC(=S)N(CC(=O)O)C2=O)ccc1OC(=O)c1cccs1 | 4.5µM* | 9% | 2% | 10 | u
CCCC[n+]1ccn(C2=C([O-])c3ccccc3C(=O)/C2=N\S(=O)(=O)c2ccccc2)c1 | 14% | -15% | 4% | x | u
COc1ccccc1NC(=O)CN1CCC(n2nnc3cc(F)ccc32)CC1 | 4% | -15% | 3% | 0 | -22%
CCN(CCCNC(=O)CSc1cc(=O)n(CC)c2ccccc12)c1cccc(C)c1 | x | -30% | 15% | x | u
CCc1nnc(NC(=O)c2sc3nc4c(cc3c2N)CCCCC4)s1 | 1% | -18% | 17% | 6 | 1.4µM*
CCn1c(C(=O)Nc2ccccc2C(=O)OC)cc2sc(Cl)cc21 | x | 2% | 13% | x | 13%
CCc1ccccc1S(=O)(=O)Cc1ccc(C(=O)NCCc2ccc(C)cc2)o1 | x | -21% | 7% | x | u
CC(C)CC(=O)Nc1c(C(=O)N2CCN(c3ccccc3F)CC2)oc2ccccc12 | x | -16% | u | x | u
CNC(=S)/N=C(\Nc1ccc(C)cc1)c1ccccc1 | 7.1µM* | -5% | 4% | 3 | x
Brc1ccc2[nH]c3nc(SCCN4CCOCC4)nnc3c2c1 | 4% | 4% | 5% | -1 | -5%
COc1cc2nc(N3CCN(C(=O)C4COc5ccccc5O4)CC3)nc(N)c2cc1OC (stereo unspecified) | 56µM* | u | -13% | -16 | u
Cc1ccccc1C(=O)Nc1cc(S(=O)(=O)N2CCCCC2)ccc1N1CCN(C)CC1 | -4% | 0% | 0% | 3 | -4%
C=CCCC(=O)Nc1nc(C)c(-c2csc(Nc3cccc(OC)c3)n2)s1 | 0% | u | u | 1 | 14µM*
COc1ccc(CN2C(=O)C(NC(=O)c3ccccc3OC)(C(F)(F)F)N=C2c2ccccc2)cc1 (stereo unspecified) | x | u | -14% | x | -9%
CCC(=O)N1CCc2cc(Br)cc(S(=O)(=O)N3CCCC(C(=O)Nc4cccc(Cl)c4C)C3)c21 (stereo unspecified) | x | -2% | -3% | x | 10%
N#Cc1ncc(-c2ccc3c(c2)OCCOCCOCCOCCO3)nc1C#N | 10% | -21% | u | 0 | 20µM*
COc1ccc(NC(=O)c2oc3ccccc3c2NC(=O)C23CC4CC(CC(C4)C2)C3)c(OC)c1 | x | u | -7% | x | -5%
CCCN1C(=O)C(Cc2nc3ccccc3c(=O)n2CC)c2ccccc21 (stereo unspecified) | x | 3% | 1% | x | 6%
CC(C)(C)c1ccc(/C([O-])=C(/C(=S)NCc2ccco2)[n+]2ccccc2)cc1 | 50µM* | -24% | -2% | -30* | u
COC(=O)c1ccc(Cl)cc1NC(=O)N1CC=C(c2c[nH]c3ccccc23)CC1 | x | 11µM*[quencher] | 0% | x | u
COc1ccc(-c2cc(C(=O)N3CCN(c4ccccc4)CC3)c3ccccc3n2)cc1OC | 6% | -21% | 15% | 0 | -18%
Cc1ccc(-c2csc(N)n2)s1 | 35µM* | -29% | u | -1 | 32µM*
CC(C)C[C@@H](/C=C/S(C)(=O)=O)NC(=O)[C@H](CC(C)C)NC(=O)[C@H](CC(C)C)NC(=O)OCc1ccccc1 | 26% | -9% | -3% | x | -16%
